Assay outcomes (PubChem BioAssay)
An excerpt weighted towards active compounds, which were near 2.3% of everything screened.
M1 PAM parental = nonselective calcium activators in parental CHO-K1 cells, primary screen, counter-screen for M1 PAM project, cell-based, Fluo-8 calcium fluorescence, full deck, 1536-well; activation, % at 3 µM; actives 0.02% (n = 360,000); ATP EC20; 0% at ATP EC20, 100% at ATP max;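 active means activation above the run cutoff, the mean activation of all test compounds plus 3 SD, cut at about 40% in these data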;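 further: peak over basal fluorescence ratio in a 140 s read after ATP addition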
CHO-K1 Ca antag = M1 antagonist counterscreen hit in parental CHO-K1 cells | ATP-induced calcium, Fluo-8 fluorescence | inhibition, % at 3 µM | actives 0.6% (n = 360,000);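 active means inhibition above a per-plate cutoff, the plate's mean sample inhibition plus 3 SD, cut at about 24% in these data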
CHRM1 PAM = human M1 muscarinic receptor positive allosteric modulators, primary screen, CHO-K1 cells, Fluo-8 calcium fluorescence, 1536-well | AID 588819, 2011 | CHO-K1 hM1, ACh EC20; 0% = ACh EC20, 100% = maximal ACh | Muscarinic acetylcholine receptor M1 (Homo sapiens), P11229 | actives 0.088% (n = 360,000) | activation, % at 3 µM; in the data active means activation above about 19%, passing the limit was not always enough
Target sequence (P11229 whole entry, looked up): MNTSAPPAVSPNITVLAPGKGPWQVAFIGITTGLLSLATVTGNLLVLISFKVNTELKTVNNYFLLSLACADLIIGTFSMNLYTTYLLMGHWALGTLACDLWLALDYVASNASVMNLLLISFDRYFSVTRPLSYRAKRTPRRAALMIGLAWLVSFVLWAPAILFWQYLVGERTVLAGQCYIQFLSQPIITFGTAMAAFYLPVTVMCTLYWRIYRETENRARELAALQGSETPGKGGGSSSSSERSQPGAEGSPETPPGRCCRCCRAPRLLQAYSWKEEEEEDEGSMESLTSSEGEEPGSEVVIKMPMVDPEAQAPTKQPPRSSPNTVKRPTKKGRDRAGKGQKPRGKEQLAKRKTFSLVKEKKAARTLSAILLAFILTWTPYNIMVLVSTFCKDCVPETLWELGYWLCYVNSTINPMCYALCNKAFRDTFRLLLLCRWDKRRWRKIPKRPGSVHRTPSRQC
CHRM1 agonist = human M1 muscarinic receptor agonists, primary screen, Fluo-8 calcium fluorescence, CHO-K1 cells, HTS; AID 588814, 2011; activation, % at 3 µM; Muscarinic acetylcholine receptor M1 (Homo sapiens), P11229; actives 0.33% (n = 360,000); CHO-K1 hM1, agonist mode; 0% DMSO, 100% acetylcholine EC100;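 active means activation above the run's mean compound activation plus 3 SD, cut at about 16% in these data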;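 further: peak over basal fluorescence ratio within a 140 s kinetic read after compound addition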
M1 antag = human M1 muscarinic receptor antagonists, primary screen, CHO-K1 cells, Fluo-8 calcium fluorescence, 1536-well. Muscarinic acetylcholine receptor M1 (Homo sapiens), P11229. CHO-K1 hM1, ACh EC80 antagonist. inhibition, % at 3 µM. actives 1.3% (n = 360,000). AID 588852, 2011;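 active means percent inhibition above its own plate's cutoff, namely the mean of that plate's compound wells plus 3 SD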;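 further: peak over basal fluorescence ratio during 140 s after agonist addition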
M1 ag parental = counter-screen for M1 agonists: effect in parental CHO-K1 cells | AID 602248, 2012 | Fluo-8 calcium fluorescence; scaled to maximal ATP response, vehicle zero | activation, % at 3 µM | actives 0.48% (n = 360,000); in the data active means activation above about 15%;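 further: untransfected CHO-K1 host cells lacking M1 receptor as counterscreen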
Large screens that a line does not name were inactive.

COc1ccc(S(=O)(=O)N2CCOCC2)cc1C(=O)NC1CCCCCC1	none
Cc1ccc(C(=O)NCC(=O)OCC(=O)Nc2cc(S(=O)(=O)N3CCOCC3)ccc2C)cc1	none
C=CCn1c2ccccc2c2nnc(SCN3C(=O)c4ccccc4C3=O)nc21	M1 antag 46.4
COc1ccc(C2c3[nH]c4ccccc4c3CCN2C(=O)c2cc3ncccn3n2)c(F)c1 (stereo not drawn)	CHO-K1 Ca antag 26
CC(C)Oc1ccc(C(=O)NC(=S)Nc2ccc(Cl)c(C(=O)O)c2)cc1	none
COc1ccccc1CNc1ncc(-c2ccc(F)cc2)n1C	M1 antag 45
CCOC(=O)c1ccc(CNCc2ccc(Br)cc2)cc1	M1 antag 65
Cc1ccc(C(=O)NC(=S)NNC(=O)c2ccccc2)cc1	CHO-K1 Ca antag 35, CHRM1 agonist 36, M1 ag parental 20
COc1cccc(NC(=O)Cc2c(O)c3ccccc3[nH]c2=O)c1	CHO-K1 Ca antag 25.0
CCNC(=O)C1CCCN(C(=O)c2ccc(F)c(Cl)c2)CC1 (stereo not drawn)	none
Cc1ccc(C(=O)NN2C(=O)CSC2=S)cc1	none
CCN(CC)S(=O)(=O)c1ccc(NC(=O)C2c3ccccc3Oc3ccccc32)cc1	CHRM1 agonist 19.8
CC(c1ccccc1)n1c(Br)nc2c1c(=O)[nH]c(=O)n2C (stereo not drawn)	none
COc1ccc(CN2CCCC(C(=O)c3ccc4c(c3)OCO4)C2)c(F)c1 (stereo not drawn)	M1 antag 93
CS(=O)(=O)N1CCCC(c2nc(-c3ccc(S(=O)(=O)NCc4ccccc4)cc3)no2)C1 (stereo not drawn)	CHO-K1 Ca antag 33.5, M1 antag 35.8
CCCn1ncc(CN2CCC(CO)(Cc3ccc(OC)cc3)CC2)c1C	M1 antag 42
Cc1nc2sccn2c(=O)c1S(=O)(=O)NCC1CCN(Cc2ccccc2Cl)CC1	M1 antag 39.2
COc1cccc(OCCSc2nc(N)cc(N)n2)c1	CHO-K1 Ca antag 27
COc1ccc(OC)c(NC(=O)c2ccc(OC3CSC3)cc2)c1	none
C[N+]1(C)CCC(=C2c3ccccc3CC(=O)c3sccc32)CC1	M1 antag 95
CC(=O)c1c(C)oc2ccc(NS(=O)(=O)c3ccc(F)cc3C)cc12	M1 antag 28
COc1cccc(CN2C(=NC(=O)C3CC3)SC3CS(=O)(=O)CC32)c1 (stereo not drawn)	none
COc1ccccc1CCC(=O)OCC(=O)c1c(N)n(CC(C)C)c(=O)n(C)c1=O	M1 ag parental 17
CCC1(c2ccc(F)cc2)NC(=O)N(CC(=O)N2c3ccccc3CC2C)C1=O (stereo not drawn)	CHRM1 agonist 26.9
COC(=O)N/N=C/c1cn(CCOc2ccc(OC)cc2)c2ccccc12	M1 ag parental 15.1
Fc1ccc(-c2nc3c(Cl)cc(C(F)(F)F)cn3c2Cc2cccc(Cl)c2)cc1	CHO-K1 Ca antag 33 (no result: CHRM1 PAM, CHRM1 agonist, M1 antag)
Nc1nnc(CSCc2ccc(Cl)cc2)s1	none
CSc1ccccc1OCc1cc(C(=O)N2CCCC(C)C2)no1 (stereo not drawn)	none
CC(NC(=O)Nc1ccc([N+](=O)[O-])cc1)C(c1cccs1)N1CCCC1 (stereo not drawn)	M1 ag parental 25
CCn1c(CNC(=O)c2ccccc2Br)nnc1SCC(=O)Nc1nncs1	none
COc1cccc(CN(C)C(=O)c2cc(-c3cccs3)nc3ccccc23)c1	CHO-K1 Ca antag 27, M1 antag 54
O=C(NCc1ccccc1)C1CCCN(c2ncnc3c2nc2n3CCCCC2)C1 (stereo not drawn)	none
